# About 2,000 (36%) of roughly 5,500 compounds were called active. Not shown: some 18% with an inconclusive outcome. The list shows a part of the results. Values without a mark were called inactive. Rule as the data show it: active = normalized growth mostly below about 0.91 (no sharp cut-off); inconclusive = no clear call, values can overlap the other calls; inactive = mostly above about 0.92.
# Experiment: chemical genetic growth profiling, strain panel (AID 1159580);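 also: tested at 20 µM; growth read once vehicle control cultures reached saturation at 30 °C; 1 = growth at the plate median or of vehicle wells; lower values mean less growth of the strain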
# Settings: S. cerevisiae deletion strains, growth OD
compound,measurement,setting,value
O=C(O)c1cc(=O)c(O)c2c(O)c(O)c(O)cc2c1,normalized growth,"locus YAL021C, strain ccr4, hits give low values",0.0892 (active)
same,normalized growth,"locus YAL026C, strain drs2, hits give low values",0.216 (active)
same,normalized growth,"locus YAL030W, strain snc1, hits give low values",0.757 (active)
same,normalized growth,"locus YBL061C, strain skt5, hits give low values",0.639 (active)
same,normalized growth,"locus YBR009C, strain hhf1, hits give low values",0.694 (active)
same,normalized growth,"locus YBR023C, strain chs3, hits give low values",0.549 (active)
same,normalized growth,"locus YBR171W, strain sec66, hits give low values",0.812 (active)
same,normalized growth,"locus YBR231C, strain swc5, hits give low values",0.483 (active)
same,normalized growth,"locus YBR279W, strain paf1, hits give low values",0.754 (active)
same,normalized growth,"locus YCL011C, strain gbp2, hits give low values",0.72 (active)
same,normalized growth,"locus YCL016C, strain dcc1, hits give low values",0.809 (active)
same,normalized growth,"locus YCL061C, strain MRC1, hits give low values",0.651 (active)
same,normalized growth,"locus YCL069W, strain vba3, hits give low values",0.69 (active)
same,normalized growth,"locus YCR088W, strain abp1, hits give low values",0.707 (active)
same,normalized growth,"locus YDL005C, strain med2, hits give low values",0.953
same,normalized growth,"locus YDL040C, strain nat1, hits give low values",0.906 (active)
same,normalized growth,"locus YDR001C, strain nth1, hits give low values",0.846 (active)
same,normalized growth,"locus YDR069C, strain doa4, hits give low values",0.161 (active)
same,normalized growth,"locus YDR137W, strain rgp1, hits give low values",0.142 (active)
same,normalized growth,"locus YDR159W, strain sac3, hits give low values",0.134 (active)
same,normalized growth,"locus YDR195W, strain ref2",0.481 (active)
same,normalized growth,"locus YDR297W, strain sur2, hits give low values",0.729 (active)
same,normalized growth,"locus YDR334W, strain swr1, hits give low values",0.353 (active)
same,normalized growth,"locus YDR335W, strain msn5, hits give low values",0.128 (active)
same,normalized growth,"locus YDR392W, strain spt3, hits give low values",0.708 (active)
same,normalized growth,"locus YEL003W, strain gim4, hits give low values",0.511 (active)
same,normalized growth,"locus YEL037C, strain rad23, hits give low values",0.552 (active)
same,normalized growth,"locus YEL061C, strain CIN8 (second series), hits give low values",0.756 (active)
same,normalized growth,"locus YER015W, strain faa2, hits give low values",0.488 (active)
same,normalized growth,"locus YER016W, strain bim1, hits give low values",0.84 (active)
same,normalized growth,"locus YER111C, strain swi4, hits give low values",0.14 (active)
same,normalized growth,"locus YER155C, strain BEM2 (second series), hits give low values",0.432 (active)
same,normalized growth,"locus YFR010W, strain ubp6, hits give low values",0.374 (active)
same,normalized growth,"locus YGL167C, strain pmr1, hits give low values",0.558 (active)
same,normalized growth,"locus YGL173C, strain kem1, hits give low values",0.352 (active)
same,normalized growth,"locus YGL227W, strain vid30, hits give low values",0.944
same,normalized growth,"locus YGL240W, strain doc1, hits give low values",0.869 (active)
same,normalized growth,"locus YGL253W, strain hxk2, hits give low values",0.545 (active)
same,normalized growth,"locus YHR013C, strain ard1, hits give low values",0.546 (active)
same,normalized growth,"locus YHR027C, strain rpn1, hits give low values",0.422 (active)
same,normalized growth,"locus YHR030C, strain SLT2, hits give low values",0.581 (active)
same,normalized growth,"locus YHR079C, strain IRE1, hits give low values",0.546 (active)
same,normalized growth,"locus YHR142W, strain chs7, hits give low values",0.363 (active)
same,normalized growth,"locus YJL092W, strain hpr5, hits give low values",0.728 (active)
same,normalized growth,"locus YJL095W, strain BCK1 (second series), hits give low values",0.604 (active)
same,normalized growth,"locus YJL095W, strain BCK1, hits give low values",0.575 (active)
same,normalized growth,"locus YJL115W, strain asf1, hits give low values",0.771 (active)
same,normalized growth,"locus YJL129C, strain trk1, hits give low values",0.235 (active)
same,normalized growth,"locus YJL154C, strain vps35, hits give low values",0.768 (active)
same,normalized growth,"locus YJL164C, strain tpk1, hits give low values",0.666 (active)
same,normalized growth,"locus YJL166W, strain qcr8, hits give low values",0.743 (active)
same,normalized growth,"locus YJL187C, strain SWE1, hits give low values",0.737 (active)
same,normalized growth,"locus YJR066W, strain TOR1, hits give low values",0.312 (active)
same,normalized growth,"locus YKL160W, strain elf1, hits give low values",0.777 (active)
same,normalized growth,"locus YKR026C, strain gcn3, hits give low values",0.854 (active)
same,normalized growth,"locus YKR091W, strain srl3, hits give low values",0.934
same,normalized growth,"locus YLL001W, strain dnm1, hits give low values",0.548 (active)
same,normalized growth,"locus YLL026W, hits give low values",0.804 (active)
same,normalized growth,"locus YLL041C, strain sdh2, hits give low values",0.897 (active)
same,normalized growth,"locus YLR027C, strain aat2, hits give low values",0.718 (active)
same,normalized growth,"locus YLR113W, strain HOG1, hits give low values",0.525 (active)
same,normalized growth,"locus YLR221C, strain rsa3, hits give low values",0.685 (active)
same,normalized growth,"locus YLR258W, strain gsy2, hits give low values",0.787 (active)
same,normalized growth,"locus YLR262C, strain YPT6 (second series), hits give low values",0.483 (active)
same,normalized growth,"locus YLR320W, strain mms22, hits give low values",0.56 (active)
same,normalized growth,"locus YLR342W, strain FKS1, hits give low values",0.538 (active)
same,normalized growth,"locus YLR357W, strain rsc2, hits give low values",0.593 (active)
same,normalized growth,"locus YLR370C, strain arc18, hits give low values",0.347 (active)
same,normalized growth,"locus YLR384C, strain iki3, hits give low values",0.642 (active)
same,normalized growth,"locus YML120C, strain ndi1, hits give low values",0.193 (active)
same,normalized growth,"locus YMR058W, strain fet3, hits give low values",0.275 (active)
same,normalized growth,"locus YMR125W, strain sto1, hits give low values",0.89
same,normalized growth,"locus YMR129W, hits give low values",0.815 (active)
same,normalized growth,"locus YMR205C, strain PFK2, hits give low values",0.547 (active)
same,normalized growth,"locus YMR231W, strain pep5, hits give low values",0.169 (active)
same,normalized growth,"locus YNL071W, strain lat1, hits give low values",0.873 (active)
same,normalized growth,"locus YNL183C, strain NPR1, hits give low values",0.243 (active)
same,normalized growth,"locus YNL209W, strain ssb2, hits give low values",0.273 (active)
same,normalized growth,"locus YNL248C, strain rpa49, hits give low values",0.725 (active)
same,normalized growth,"locus YNL322C, strain KRE1 (second series), hits give low values",0.208 (active)
same,normalized growth,"locus YNR049C, strain mso1, hits give low values",0.79 (active)
same,normalized growth,"locus YOR001W, strain rrp6, hits give low values",0.544 (active)
same,normalized growth,"locus YOR070C, strain gyp1, hits give low values",0.849 (active)
same,normalized growth,"locus YOR080W, strain dia2, hits give low values",0.387 (active)
same,normalized growth,"locus YOR083W, strain WHI5, hits give low values",0.645 (active)
same,normalized growth,"locus YOR106W, strain vam3, hits give low values",0.295 (active)
same,normalized growth,"locus YOR231W, strain MKK1, hits give low values",0.615 (active)
same,normalized growth,"locus YOR265W, strain rbl2, hits give low values",0.771 (active)
same,normalized growth,"locus YOR270C, strain vph1, hits give low values",0.198 (active)
same,normalized growth,"locus YOR290C, strain snf2, hits give low values",0.0962 (active)
same,normalized growth,"locus YPL051W, strain arl3, hits give low values",0.465 (active)
same,normalized growth,"locus YPL078C, strain atp4, hits give low values",0.124 (active)
same,normalized growth,"locus YPL106C, strain sse1, hits give low values",0.723 (active)
same,normalized growth,"locus YPL240C, strain hsp82, hits give low values",0.872 (active)
same,normalized growth,"locus YPL256C, strain CLN2, hits give low values",0.567 (active)

# From PubChem BioAssay AID1159580 (chemical genetic matrix, 2015)
